Structures are written as SMILES. Active and inactive are the calls of the source. How the source made its calls: active means hit-call score of the fitted dose curve at least 0.9, where 1 is the maximum; inactive means score below 0.9.

Read-out in the test: Bcl-2 (BAD) gene, BAD (gene 572)
Briefly: LTEA_HepaRG_BAD: Life Technologies and Expression Analysis (LTEA) Assay for Bcl-2 (BAD) gene using HepaRG (AID 2283469). To be noted: mRNA level, 48 h; actives raise or lower the signal. As to the method:
LTEA_HepaRG is a cell based, multiplexed-readout assay that uses HepaRG, a human liver cell line, with measurements taken at 48 hours after chemical dosing on a 96-well plate.LTEA_HepaRG_BAD is one of 102 assay component(s) measured in the LTEA HepaRG cell culture assay. It is a marker of Cell proliferation, survival, death.Data from the assay component LTEA_HepaRG_BAD was analyzed into 1 endpoint. This assay endpoint, LTEA_HepaRG_BAD, was analyzed with bidirectional fitting relative to DMSO as the negative control and baseline of activity. Using a type of inducible reporter, measures of mRNA induction for gain or loss-of-signal activity can be used to understand regulation of transcription factor activity. To generalize the intended target to other relatable targets, this assay endpoint is annotated to the cell cycle intended target family, where the subfamily is Cell proliferation, survival, death.
A total of 1060 chemcials from the ToxCast library were tested in eight-point concentration-response experiments. Cell culture and cytotoxicity assays were conducted at Thermo Fisher Scientific's Custom Services facility (Madison, WI). A single lot of human HepaRG cells (Thermo Fisher Scientific, Frederick, MD) was used for the cell culture experiments. 96-well format collagen type I coated plates of human HepaRG cells were prepared using established methods. Briefly, cryopreserved HepaRG cells were thawed, plated at a density of approximately 100,000 cells/well in HepaRG Thaw, Plate, and General Purpose media (HPRG770, Thermo Fisher Scientific), and incubated for 48 hours. 0.5% DMSO was selected as vehicle control to balance the requisite need of DMSO in HepaRG cultures to maintain differentiation (for example, baseline metabolism, proportions of hepatocytes vs. cholangiocytes), while enabling further hepatic receptor pathway activation (for example, PXR and CAR) in response to chemical exposure. 48 hours after plating, the culture medium was replaced with HepaRG Serum-Free Incudtion Media. Cells were exposed to each test chemical in duplicate and maintained in CO2 incubators for another 48 hours. Chemical plates were thawed to room temperature and 200x concentrations of treatment groups were prepared. 8-point conentration-reponse curves were made with the highest exposure at 100 uM, followed by half-log dilutions, all in 0.5% DMSO. Each test plate contained variouse controls, induction positive controls (1mM phenobarbital), cytotoxicity positive controls ([…] aflatoxin B1), vehicle controls (0.5% DMSO), and total lysis controls (0.5% DMSO). Cell morphology images were taken using an Essen IncuCyte FLR automated microscope, with six 96-well plates imaged in about 24 minutes. Images were captured and exported and JPEG files. Spent culture media was transfered to black-well plates for the LDH assay, and remaining media was sorted at -80 C for later use. Cells were treated with RLT buffer and frozen until shipped for gene expression analysis. Total RNA was isolated from the cell suspension in 75 uL of Buffer RLT (Qiagen, Germantown, MD 20874) by Quintiles/Expression Analysis (Durham, NC) using a custom isolation procedure. Total RNA from each plate well was transferred to a preamplification plate. Fluidigm's 96.96 Dynamic ArrayTM (Fluidigm, Amsterdam, the Netherlands) technology was used for gene expression analyses by quantitative reverse transcription polymerase chain reaction (qRT-PCR, performed by Quintiles/Expression Analysis, Durham, NC)89. Standard TaqManTM Assays (Applied Biosystems/ThermoFisher Scientific, Foster City, CA) were used to assess the expression of 93 genes selected based on their selectivity and sensitivity to important hepatic receptors known to be modulated by environmental chemicals; importance in human hepatocyte functionality; and hepatotoxicity. […]
Regarding `CN(C)C(=O)Cl`, the outcome was inactive.

Turning to `CCCCN(CCCC)SN(C)C(=O)Oc1cccc2c1OC(C)(C)C2`, the compound was classed as inactive.

`CCOc1ccc(C(C)(C)COCc2cccc(Oc3ccccc3)c2)cc1`: the outcome was inactive.

With `CCC(C)(C)c1ccc(O)cc1`, the outcome was inactive.

On to `CC(Cc1ccc(OCC(=O)O)cc1)NCC(O)c1csc(C(F)(F)F)n1` (stereo not given), for which the compound was classed as inactive.

Take `CCCCc1ccccc1`: the result was inactive.

As to `O=[N+]([O-])c1ccccc1`, the compound was called inactive.

For `c1cc2c3c(cccc3c1)CC2`, the compound was called inactive.

With `[N-]=[N+]=[N-]`, the outcome was inactive.

For `CCCCN(CCCC)N=O`, the call was inactive.

As to `O=[N+]([O-])c1ccc(Cl)c(Cl)c1`, the call was inactive.

As to `Cc1ccc(O)cc1C`, the compound was classed as inactive.

Take `CSC(C)(C)C=NO`: the outcome was inactive.

For `OCC1CO1` (stereo not given), the compound was classed as inactive.

Take `CC(C)(C)c1ccc(O)cc1`: the outcome was inactive.

With `CC(C)(C)OOC(C)(C)C`, the result was inactive.

Regarding `Cc1ccc([N+](=O)[O-])cc1C`, the compound was classed as inactive.

Regarding `O=P1(N(CCCl)CCCl)NCCCO1` (stereo not given), the compound was classed as inactive.

`Nc1cc2c3c(c1)C(c1ccccc1)=N[C@@H](NC(=O)c1cccnc1)C(=O)N3CC2`: the result was inactive.

Regarding `O=C(O)C1C(C(=O)O)C2(Cl)C(Cl)=C(Cl)C1(Cl)C2(Cl)Cl` (stereo not given), the outcome was inactive.

As to `COCCOCCO`, the compound was called inactive.

For the compound `CCC1(c2ccccc2)C(=O)N=C(O)NC1=O` (stereo not given), the result was inactive.

With `CCOS(=O)(=O)OCC`, the result was inactive.

On to `c1ccc2c(c1)Nc1ccccc1S2`, for which the compound was called inactive.

As for `CCOC(=O)c1ccccc1C(=O)OCC`, the result was inactive.

For `CC(Cl)(Cl)C(=O)O`, the compound was called inactive.

`CCOP(=S)(OCC)SCSCC`: the compound was called inactive.

On to `c1ccc(OP(Oc2ccccc2)Oc2ccccc2)cc1`, for which the call was inactive.

As to `CCCN(CCC)c1c([N+](=O)[O-])cc(C(C)C)cc1[N+](=O)[O-]`, the result was inactive.

In the case of `Nc1ccc2ccccc2c1`, the compound was classed as inactive.

Turning to `O=C(O)C(Cl)Cl`, the result was inactive.

Regarding `CCOP(=S)(Oc1ccc([N+](=O)[O-])cc1)c1ccccc1` (stereo not given), the compound was called inactive.

In the case of `Cc1cccc(N)c1`, the call was inactive.

On to `ClC1=C(Cl)C2(Cl)C3C(Cl)C(Cl)CC3C1(Cl)C2(Cl)Cl` (stereo not given), for which the compound was called inactive.

For the compound `Cc1ccc(N)cc1N`, the compound was called inactive.

On to `CCCCCCCc1ccc(O)cc1`, for which the compound was called inactive.

As for `CCN(CC)c1ccccc1`, the result was inactive.

With `CCNc1nc(Cl)nc(NC(C)(C)C)n1`, the call was inactive.

Turning to `c1nc[nH]n1`, the half-maximal activity concentration (AC50) (commonly the midpoint of the concentration-response curve, whichever way the signal moves) is 105 nM (active).

Take `Nc1ccc(Cl)cc1`: the compound was called inactive.
